Records with an inconclusive call do not appear. A number with no mark means an inactive call. The call rests on the fitted dose curve; in most records, active means well fitted cell-killing curve with a large enough effect in the repeat runs (not every such curve was filed as active); inconclusive means weak or mixed curves, or effect the other way; inactive means no such curve, though single readings can be large or run the other way.
Assay: qHTS assay to identify small molecule antagonists of the estrogen related receptor signaling pathway with the pleiotropic PPARgamma coactivator (PGC) from Tox21 10K library - cell viability counter screen (AID 1224840); further: nearly all actives have a fitted effect of over 40% in size
Conditions: PGC/ERR reporter cells viability, CellTiter-Fluor, 17.5 h; series mostly up to 92.4 µM; viability change, negative = cytotoxic: at the top concentration
Excerpt: National Center for Advancing Translational Sciences [NCATS]
NIH Chemical Genomics Center [NCGC]
U.S. Environmental Protection Agency [EPA]
National Institutes of Environmental Health Sciences [NIEHS]
National Toxicology Program [NTP]
U.S. Food and Drug Administration [FDA]
Estrogen related receptors (ERRs), the first orphan nuclear receptors discovered, play an important role in the control of cellular energy metabolism. ERRs are required for high-energy production in response to the environmental challenges. The pleiotropic PPARgamma coactivator (PGC) is a major partner of ERR and a key regulator in energy homeostasis. Together they have been implicated in the etiology of metabolic disorders such as Type 2 diabetes and metabolic syndrome. ERR-alpha was also identified as an adverse marker for breast cancer progression; ERR-alpha-positive tumors have a poor prognosis. To screen and to identify environmental compounds that perturb the ERR and PGC/ERR signaling pathways could provide valuable information for potential therapeutic or preventive measures in the treatment of metabolic disease. To differentiate true PGC/ERR antagonists or agonist from cytotoxic substances, the assay is multiplexed with cell viability assay.
Tox21 Assay Protocol Summary:
The PGC/ERR cells were dispensed at 2,000 cells/5 ul/well in 1536-well white plates using a Multidrop dispenser. After the assay plates were incubated at a 37 C/5% CO2 incubator for 6 hours, 23 nL of compounds dissolved in DMSO, positive and negative controls or DMSO only was transferred to the assay plate by a pin tool. The plates were incubated at 37 C for 17.5 hours. 1 ul/well of CellTiter-Fluor reagent was added into the assay plates using a Flying Reagent Dispenser. After 30-minute incubation at 37 C/5% CO2, the fluorescence intensity in the plates was measured using a ViewLux plate reader.
On the % scale 0 is the no-effect control and ±100 the full control effect.

Structure (SMILES)	viability change, negative = cytotoxic
CC(C)(C)c1cc(CCC(=O)NN)cc(C(C)(C)C)c1O	-5.03%
O=C(O)Cc1cn(-c2ccccc2)nc1-c1ccc(Cl)cc1	-13.9% [at 42.5 µM]
CCc1ccc(C=O)cc1	-2.61%
N[C@@H](CCC(=O)Nc1ccc([N+](=O)[O-])cc1)C(=O)O	-12.3%
COC(=O)CCc1ccc(OCC(O)CNC(C)C)cc1 (stereo not given)	2.61% [at 42.5 µM]
CC(C)C[C@H](NC(=O)CNC(=O)[C@H](Cc1ccc(O)cc1)NC(=O)[C@H](CO)NC(=O)[C@H](Cc1c[nH]c2ccccc12)NC(=O)[C@H](Cc1cnc[nH]1)NC(=O)[C@@H]1CCC(=O)N1)C(=O)N[C@@H](CCCN=C(N)N)C(=O)N1CCC[C@H]1C(=O)NCC(N)=O (stereo in doubt)	1.18% [at 42.5 µM]
CC(COC(C)(C)C)OCCCO (stereo not given)	1.42%
CCC(C=O)CC	1.3%
CCCC/C=C\CCCCCCCCCC=O	5.04%
O=C(O)c1cc(Cl)cc([N+](=O)[O-])c1Cl	6.9%
CCCCOC(=O)c1ccccc1	3.84%
CC(C)OC(=O)CCCCC(=O)OC(C)C	4.9%
O=S(=O)(O)CCN1CCN(CCO)CC1	0.209%
CCCCCCCCCC(C)=O	-1.88%
Cc1cccc(C)c1NC(=O)c1ccccc1C(=O)O	0.127% [at 42.5 µM]
O=C1O[C@@H]2[C@@H](O)[C@H](O)O[C@@H]2[C@H]1O	1.81%
CC1(C)S[C@@H]2[C@H](N=CN3CCCCCC3)C(=O)N2[C@H]1C(=O)O	1.08% [at 42.5 µM]
C=C(C)C(=O)OCCN(CC)CC	3.74%
Cc1ccsc1/C=C/C1=NCCCN1C	17.5% [at 42.5 µM]
Cc1cc(NC(=O)C2=C(O)c3ccccc3S(=O)(=O)N2C)no1	3.18% [at 42.5 µM]

Structure (SMILES)	viability change, negative = cytotoxic
CCCN1C[C@H](CSC)C[C@@H]2c3cccc4[nH]cc(c34)C[C@H]21	9.22% [at 42.5 µM]
COc1ccc2nc(SCc3ncc(C)c(OC)c3C)[nH]c2c1	-0.39% [at 42.5 µM]
NS(=O)(=O)c1ccc(NC(=O)CCC(=O)O)cc1	1.33% [at 42.5 µM]
CC(C)C(=O)OCc1cccc(OC(=O)[C@@H]2N3C(=O)[C@@H](NC(=O)Cc4ccccc4)[C@H]3SC2(C)C)c1	5.07% [at 42.5 µM]
COc1cc(N)ccc1C	-14.5%
COc1ccc(C2CNC(=O)C2)cc1OC1CCCC1 (stereo not given)	6.7% [at 42.5 µM]
On1nnc2ccccc21	1.96%
C=Cc1ccccn1	-0.25%
O=P(O)(O)OP(=O)(O)O	-3.11%
Nc1ccc(S(=O)(=O)Nc2ccc(Cl)nn2)cc1	0.39% [at 42.5 µM]
C=CCCCCCCCCCCCC	-10.6%
O=C(NCC(O)CO)c1c(I)c(C(=O)NCC(O)CO)c(I)c(N(CCO)C(=O)CO)c1I (stereo not given)	4.38% [at 42.5 µM]
CCCCCCCCSCC	8.53%
O=C(O)c1cc(Br)c(O)c(Br)c1	-2.07%
CC(CN)CC(C)(C)CCN (stereo not given)	-20.1% [at 238 µM]
Cc1c(I)c(=O)n(-c2ccccc2)n1C	-3.8% [at 42.5 µM]
CCCCCCN	2.93%
COP(=O)(OC)OC(c1ccc(Cl)cc1)P(=O)(OC)OC (stereo not given)	0.0898% [at 42.5 µM]
CCOCCOC(=O)/C=C/c1ccc(OC)cc1	15.7% [at 42.5 µM]
O=C(OCc1ccccc1)C(=O)OCc1ccccc1	2.44%
